Assay results from PubChem BioAssay AID1159580 (chemical genetic matrix, 2015).
Out of some 5,500 compounds screened, about 2,000 (36%) were called active. About 18% were inconclusive and are not listed. Cut-off read from the data, not from the text of the source: active = normalized growth mostly below about 0.91 (no sharp cut-off); inconclusive = no clear call, values can overlap the other calls; inactive = mostly above about 0.92. This is one part of the list.

Assay: chemical genetic growth profiling, strain panel (AID 1159580);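 note: tested at 20 µM; growth read once vehicle control cultures reached saturation at 30 °C; 1 = growth at the plate median or of vehicle wells; lower values mean less growth of the strain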
Details: growth OD

Measured: normalized growth

CC[N+]1(C)CCCC(OC(=O)C(O)(c2ccccc2)c2ccccc2)C1 (stereo not given)
inactive: S. cerevisiae deletion strains, locus YJR066W, strain TOR1, hits give low values 0.954 | S. cerevisiae deletion strains, locus YKL009W, strain mrt4, hits give low values 1.01 | S. cerevisiae deletion strains, locus YKL068W, hits give low values 1.01 | S. cerevisiae deletion strains, locus YKL085W, strain MDH1 (second series), hits give low values 0.994 | S. cerevisiae deletion strains, locus YKL085W, strain MDH1, hits give low values 0.994 | S. cerevisiae deletion strains, locus YKL160W, strain elf1, hits give low values 1.01 | S. cerevisiae deletion strains, locus YKL190W, strain CNB1, hits give low values 1.01 | S. cerevisiae deletion strains, locus YKR001C, strain vps1, hits give low values 1.02 | S. cerevisiae deletion strains, locus YKR026C, strain gcn3, hits give low values 1.04 | S. cerevisiae deletion strains, locus YKR091W, strain srl3, hits give low values 1.02 | S. cerevisiae deletion strains, locus YLL001W, strain dnm1, hits give low values 1.01 | S. cerevisiae deletion strains, locus YLL026W, hits give low values 1.02 | S. cerevisiae deletion strains, locus YLL041C, strain sdh2, hits give low values 1.02 | S. cerevisiae deletion strains, locus YLR027C, strain aat2, hits give low values 1.01 | S. cerevisiae deletion strains, locus YLR039C, strain RIC1, hits give low values 1.03 | S. cerevisiae deletion strains, locus YLR058C, strain SHM2, hits give low values 1.01 | S. cerevisiae deletion strains, locus YLR102C, strain apc9, hits give low values 1 | S. cerevisiae deletion strains, locus YLR113W, strain HOG1, hits give low values 1.05 | S. cerevisiae deletion strains, locus YLR221C, strain rsa3, hits give low values 1.01 | S. cerevisiae deletion strains, locus YLR258W, strain gsy2, hits give low values 1.02 | S. cerevisiae deletion strains, locus YLR262C, strain YPT6 (second series), hits give low values 1.02 | S. cerevisiae deletion strains, locus YLR262C, strain YPT6, hits give low values 1.07 | S. cerevisiae deletion strains, locus YLR268W, strain sec22, hits give low values 1.01 | S. cerevisiae deletion strains, locus YLR320W, strain mms22, hits give low values 1.02 | S. cerevisiae deletion strains, locus YLR330W, strain CHS5, hits give low values 1.01 | S. cerevisiae deletion strains, locus YLR342W, strain FKS1 (second series), hits give low values 1.03 | S. cerevisiae deletion strains, locus YLR342W, strain FKS1, hits give low values 1.03 | S. cerevisiae deletion strains, locus YLR357W, strain rsc2, hits give low values 1.02 | S. cerevisiae deletion strains, locus YLR370C, strain arc18, hits give low values 1.03 | S. cerevisiae deletion strains, locus YLR371W, strain rom2, hits give low values 1.01 | S. cerevisiae deletion strains, locus YLR384C, strain iki3, hits give low values 1.02 | S. cerevisiae deletion strains, locus YLR418C, strain cdc73, hits give low values 1.03 | S. cerevisiae deletion strains, locus YML016C, strain PPZ1, hits give low values 1 | S. cerevisiae deletion strains, locus YML032C, strain rad52, hits give low values 1.02 | S. cerevisiae deletion strains, locus YML120C, strain ndi1, hits give low values 1.01 | S. cerevisiae deletion strains, locus YML124C, strain tub3, hits give low values 1.01 | S. cerevisiae deletion strains, locus YMR058W, strain fet3, hits give low values 1.02 | S. cerevisiae deletion strains, locus YMR078C, strain ctf18, hits give low values 0.998 | S. cerevisiae deletion strains, locus YMR125W, strain sto1, hits give low values 1.02 | S. cerevisiae deletion strains, locus YMR129W, hits give low values 1.03 | S. cerevisiae deletion strains, locus YMR205C, strain PFK2, hits give low values 1.03 | S. cerevisiae deletion strains, locus YMR223W, strain ubp8, hits give low values 1.03 | S. cerevisiae deletion strains, locus YMR231W, strain pep5, hits give low values 1.03 | S. cerevisiae deletion strains, locus YMR263W, strain SAP30, hits give low values 1.01 | S. cerevisiae deletion strains, locus YMR307W, strain GAS1, hits give low values 1.1 | S. cerevisiae deletion strains, locus YNL067W, strain RPL9B, hits give low values 1.01 | S. cerevisiae deletion strains, locus YNL071W, strain lat1, hits give low values 1.02 | S. cerevisiae deletion strains, locus YNL128W, strain TEP1, hits give low values 1.03 | S. cerevisiae deletion strains, locus YNL153C, strain GIM3, hits give low values 0.997 | S. cerevisiae deletion strains, locus YNL183C, strain NPR1, hits give low values 0.942 | S. cerevisiae deletion strains, locus YNL209W, strain ssb2, hits give low values 1.02 | S. cerevisiae deletion strains, locus YNL233W, strain BNI4, hits give low values 1.01 | S. cerevisiae deletion strains, locus YNL248C, strain rpa49, hits give low values 1.02 | S. cerevisiae deletion strains, locus YNL250W, strain rad50, hits give low values 1.01 | S. cerevisiae deletion strains, locus YNL271C, strain bni1, hits give low values 1.03 | S. cerevisiae deletion strains, locus YNL298W, strain CLA4, hits give low values 1.01 | S. cerevisiae deletion strains, locus YNL307C, strain MCK1, hits give low values 1.02 | S. cerevisiae deletion strains, locus YNL322C, strain KRE1 (second series), hits give low values 1.01 | S. cerevisiae deletion strains, locus YNL322C, strain KRE1, hits give low values 1.01 | S. cerevisiae deletion strains, locus YNR049C, strain mso1, hits give low values 1.02 | S. cerevisiae deletion strains, locus YNR052C, strain pop2, hits give low values 1.02 | S. cerevisiae deletion strains, locus YOL006C, strain TOP1, hits give low values 1 | S. cerevisiae deletion strains, locus YOL012C, strain htz1 0.812 | S. cerevisiae deletion strains, locus YOL147C, strain pex11, hits give low values 1.01 | S. cerevisiae deletion strains, locus YOR001W, strain rrp6, hits give low values 1.01 | S. cerevisiae deletion strains, locus YOR061W, strain CKA2, hits give low values 1.01 | S. cerevisiae deletion strains, locus YOR069W, strain VPS5, hits give low values 1.01 | S. cerevisiae deletion strains, locus YOR070C, strain gyp1, hits give low values 1.01 | S. cerevisiae deletion strains, locus YOR080W, strain dia2, hits give low values 1.01 | S. cerevisiae deletion strains, locus YOR083W, strain WHI5, hits give low values 1.01 | S. cerevisiae deletion strains, locus YOR106W, strain vam3, hits give low values 1.02 | S. cerevisiae deletion strains, locus YOR136W, strain idh2, hits give low values 1.01 | S. cerevisiae deletion strains, locus YOR144C, strain elg1, hits give low values 1.01 | S. cerevisiae deletion strains, locus YOR184W, strain ser1, hits give low values 1 | S. cerevisiae deletion strains, locus YOR231W, strain MKK1, hits give low values 1.03 | S. cerevisiae deletion strains, locus YOR265W, strain rbl2, hits give low values 1.01 | S. cerevisiae deletion strains, locus YOR270C, strain vph1, hits give low values 1.1 | S. cerevisiae deletion strains, locus YOR290C, strain snf2, hits give low values 1.01 | S. cerevisiae deletion strains, locus YOR316C, strain cot1, hits give low values 1.01 | S. cerevisiae deletion strains, locus YPL051W, strain arl3, hits give low values 1.01 | S. cerevisiae deletion strains, locus YPL078C, strain atp4, hits give low values 1.02 | S. cerevisiae deletion strains, locus YPL106C, strain sse1, hits give low values 1.02 | S. cerevisiae deletion strains, locus YPL240C, strain hsp82, hits give low values 1.04 | S. cerevisiae deletion strains, locus YPL256C, strain CLN2, hits give low values 1.04 | S. cerevisiae deletion strains, locus YPR119W, strain clb2, hits give low values 1.01 | S. cerevisiae deletion strains, locus YPR141C, strain kar3, hits give low values 1.01 | S. cerevisiae deletion strains, locus YPR163C, strain tif3, hits give low values 1.01 | S. cerevisiae deletion strains, locus YPR167C, strain met16, hits give low values 1.01 | S. cerevisiae deletion strains, strain wtn01, hits give low values 1.01 | S. cerevisiae strains, strain wild type, hits give low values 1.01
